# Test results taken from publication PMC5540273 (PLoS ONE, 2017).
# What was measured:
# Settings in all cases: concentration: 1 μM, replicates: in singlicate; n = 1
# RIPK2 = tested on: RIPK2
# RIPK4 = tested on: RIPK4
# RIPK5 = tested on: RIPK5
# ROCK1 = tested on: ROCK1
# ROCK2 = tested on: ROCK2
# ROS1 = tested on: ROS1
# [1] = tested on: RPS6KA4(Kin.Dom.1-N-terminal)
# [2] = tested on: RPS6KA4(Kin.Dom.2-C-terminal)
# [3] = tested on: RPS6KA5(Kin.Dom.1-N-terminal)
# [4] = tested on: RPS6KA5(Kin.Dom.2-C-terminal)
# [5] = tested on: T1, RSK1(Kin.Dom.1-N-terminal)
# T1 construct: gene RPS6KA1
# [6] = tested on: T2, RSK1(Kin.Dom.2-C-terminal)
# T2 construct: gene RPS6KA1
# [7] = tested on: T3, RSK2(Kin.Dom.1-N-terminal)
# T3 construct: gene RPS6KA3
# [8] = tested on: T4, RSK2(Kin.Dom.2-C-terminal)
# T4 construct: gene RPS6KA3
# [9] = tested on: T5, RSK3(Kin.Dom.1-N-terminal)
# T5 construct: gene RPS6KA2
# [10] = tested on: T6, RSK3(Kin.Dom.2-C-terminal)
# T6 construct: gene RPS6KA2
# [11] = tested on: T7, RSK4(Kin.Dom.1-N-terminal)
# T7 construct: gene RPS6KA6
# [12] = tested on: T8, RSK4(Kin.Dom.2-C-terminal)
# T8 construct: gene RPS6KA6
# S6K1 = tested on: S6K1
# SBK1 = tested on: SBK1
# 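Also: KINOMEscan kinase panel screen.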
Structure (SMILES),%Inh (RIPK2) [%],%Inh (RIPK4) [%],%Inh (RIPK5) [%],%Inh (ROCK1) [%],%Inh (ROCK2) [%],%Inh (ROS1) [%],%Inh [1] [%],%Inh [2] [%],%Inh [3] [%],%Inh [4] [%],%Inh [5] [%],%Inh [6] [%],%Inh [7] [%],%Inh [8] [%],%Inh [9] [%],%Inh [10] [%],%Inh [11] [%],%Inh [12] [%],%Inh (S6K1) [%],%Inh (SBK1) [%]
COc1cc(Nc2nccc(N3CCC(NC(=O)C(C)c4ccc(Cl)cc4)C3)n2)cc(OC)c1OC (centres unmarked) [GSK1379757],0,0,16,0,0,31,0,0,0,0,21,0,2,1,0,0,0,5,0,12
CCS(=O)(=O)c1ccc(OC)c(Nc2ncc(-c3ccc(F)cc3)o2)c1.Cl [GW591947],19,0,0,20,16,0,25,0,27,0,11,0,0,22,0,2,0,3,0,0
Cc1cccc(-c2nc(Nc3ccc4c(cnn4C)c3)c3ccccc3n2)n1 [GW876731],0,10,0,41,0,12,12,0,0,0,32,0,26,0,24,0,8,0,0,10
Nc1nccc2scc(-c3ccc4c(c3)CCN4C(=O)Cc3ccccc3)c12 [GSK2576924],58,3,12,0,38,18,13,0,25,14,9,20,0,0,8,7,0,11,2,2
Cc1cccc(-c2cc(-c3c[nH]nc3-c3ccccn3)ccn2)c1 [GW679395],36,12,6,0,10,0,1,0,0,37,9,0,0,7,6,12,0,49,0,5
Nc1n[nH]c2nnc(-c3ccccc3)c(-c3ccccc3)c12 [GW554060],0,0,0,31,31,14,10,0,12,0,0,1,4,29,4,0,10,8,0,13
COc1cccc(C2=C(N(C)c3ccccc3)C(=O)NC2=O)c1 [SB-334865],17,19,0,0,12,0,8,0,20,0,0,0,0,5,11,5,0,19,10,0
CCc1ccc(-c2ccc3c(c2)-c2nn(C)cc2S(=O)(=O)N3C)cc1,0,0,0,0,0,0,0,0,0,0,2,41,15,63,10,32,0,21,22,0
Cc1ccc(Oc2ccc(Nc3ncnc4cc[nH]c34)cc2C)cn1,8,36,14,0,0,11,0,1,16,2,5,8,0,0,16,16,9,6,7,44
COc1cc2ncn(-c3cc(OCc4ccncc4Br)c(C(N)=O)s3)c2cc1OC [GW854278],26,0,9,11,0,6,2,0,0,7,0,22,19,0,20,0,25,7,0,2
